Experimental findings from PubChem BioAssay (NCATS) are described below.

Values joined by “and” are separate entries in the source; they are usually repeats but may differ in a detail not shown here. Equal values may be shown once. Records with an inconclusive call do not appear. Values without a mark were called inactive. Active and inactive are the calls of the source. Calls follow the shape of the dose curve; as a rule, active = well fitted inhibition curve with a large enough effect; inconclusive = small, poorly fitted or top-dose-only effect; inactive = flat fitted curve, though single readings scatter.
% is scaled to controls: 0 for no effect and ±100 for the full control effect; potency is read from the fitted curve at half-maximal effect.

The subject of the assay is HEK293. The experiment in a line: Cytotoxic Profiling of Annotated Libraries Using Quantitative High-Throughput Screening (AID 1296008). Also: nearly all actives have a fitted effect of over 60% in size. The conditions noted are these: Five cell lines viability, CellTiter-Glo ATP luminescence, 48-72 h; max response: stronger effect = lower value. The essentials: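 Compounds were pin-transferred onto cells and incubated 48 or 72 hr at 37 degree Celsius, 95% humidity. CellTiter-Glo was added, plates sat 10 min at room temperature, then ATP-coupled luminescence was imaged as the viability read-out.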
With `Cc1ccc(Cl)c(O)c1`, the max response was -16.6%. Take `CC1=C(C(=O)O)N2C(=O)[C@@H](N)[C@H]2SC1`: the call was inactive.

In the case of `CC(C)[C@]12O[C@@H]1[C@@H]1O[C@]13[C@]1(O[C@H]1C[C@@H]1C4=C(CC[C@@]13C)C(=O)OC4)[C@H]2O`, the max response was -111%.

Turning to `COc1cc2cc(c1Cl)N(C)C(=O)C[C@H](OC(=O)C(C)C)[C@]1(C)O[C@H]1[C@H](C)[C@@H]1C[C@@](O)(NC(=O)O1)[C@H](OC)C=CC=C(C)C2`, the max response was -91.4%.

For `O=S(=O)(O)C(F)(F)C(F)(F)C(F)(F)C(F)(F)F`, the result was inactive.

On to `CC(C)(C)c1cc(C=C(C#N)C#N)cc(Br)c1O`, for which the max response was -8.76%. Turning to `CC(=Cc1csc(C)n1)[C@@H]1C[C@H]2O[C@]2(C)CCC[C@H](C)[C@@H](O)[C@@H](C)C(=O)C(C)(C)[C@@H](O)CC(=O)O1`, the max response is -85.5%. Turning to `O=C(Nc1ccncc1)C(=O)c1cn(Cc2ccc(Cl)cc2)c2ccccc12`, the Potency is 37.2 nM (active). `C[C@]12CC[C@@H]3[C@@H](CCC4=CC(=O)CC[C@@H]43)[C@@H]1CC[C@@H]2OC(=O)CCc1ccccc1`: the result was inactive.

As for `NC1=NC(=O)N2CC12` (centres undefined), the Potency is 8330 nM (active). Take `c1ccc2c(CN3CCNCC3)cccc2c1`: the max response was -5.02%.

Take `CCCC[N+]1(C)[C@H]2CC(OC(=O)[C@H](CO)c3ccccc3)C[C@H]1[C@H]1O[C@H]12` (some centres undefined): the max response is -1.83%.

As to `CCOCCOC(C)=O`, the max response was -1.29%.

On to `C#CC1(O)CCC2C3CCC4=CC(=O)CCC4(C)C3CCC21C` (centres undefined), for which the max response was -10.4%.

Consider `COC(C)(C)CCCC(C)C/C=C/C(C)=C/C(=O)OC(C)C` (centres undefined), for which the max response was 3.25%. Consider `NC1CC1c1ccccc1` (centres undefined), for which the result was inactive. Regarding `O=C1C=CC[C@@H]2[C@H]3CCCN4CCC[C@@H](CN12)[C@@H]34`, the result was inactive.

On to `O=C(O)COc1ccccc1`, for which the max response is 2.38%.

Turning to `Cc1[nH]nc2ccc(-c3cncc(OC[C@@H](N)Cc4c[nH]c5ccccc45)c3)cc12`, the Potency was 132 nM (active) and 103 nM (active). Regarding `C[C@]12CCC(=O)C(O)=C1CC[C@@H]1[C@H]3CCC(=O)[C@@]3(C)CC[C@@H]12`, the max response was -10.2%.

With `O=[N+]([O-])/N=C1\NCCN1Cc1ccc(Cl)nc1`, the compound was called inactive. In the case of `O=C(N[C@@H](COc1ccc2[nH]c(=O)[nH]c2c1)c1ccccc1)c1cccn(Cc2ccc(F)c(F)c2)c1=O`, the max response was -35.2% and -9.78%. On to `C[C@]12Cc3cn[nH]c3C[C@@H]1CC[C@@H]1[C@H]2CC[C@@]2(C)[C@H]1CC[C@]2(C)O`, for which the max response was -21.8%. On to `Nc1c(Cl)c(Cl)c(Cl)c(Cl)c1Cl`, for which the max response was -6.61%.
